Source: PubChem BioAssay (NCI)
Where “and” joins values, the source holds several entries; their conditions need not be identical. Equal entries are not always repeated. The panel holds about 83,000 compounds, 20% with a hit somewhere; the sample as a whole holds those more often.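 48-hour exposure, single concentration, 96-well plates; percent growth endpoint where 0 means no net growth. Active: below 10.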 Calls of active or inactive are those of the source.

Assays:
Assay in all cases: NCI-60 one-dose screen, 48 h (100 = growth as untreated, 0 = no growth, -100 = all killed)
[1] = tested on: T-47D breast; conditions: 10 µM
[2] = tested on: BT-549 breast; conditions: 10 µM
[3] = tested on: MDA-MB-435 melanoma; conditions: 10 µM
[4] = tested on: SW-620 colon; conditions: 10 µM
[5] = tested on: MCF7 breast
[6] = tested on: HCC-2998 colon; conditions: 10 µM
[7] = tested on: KM12 colon; conditions: 10 µM
[8] = tested on: HCT-116 colon; conditions: 10 µM

Measured: growth

COc1cc(/C=N\Nc2ccccc2)ccc1OC(=O)c1ccccc1
inactive: [1] 36.1% | [2] 91% | [3] 44.5% | [4] 69.8% | [5]; 10 µM unless noted 56.4% | [6] 74.9%
active: [7] 8.69%

COC(=O)Nc1cccc(Cl)c1OC
inactive: [1] 104% | [2] 111% | [3] 101% | [4] 71.7% | [5]; 10 µM unless noted 104% | [6] 104% | [7] 111%

CCn1c(=O)n(C)c2c(=O)n(C)c(=O)n(C)c21
inactive: [1] 98% | [2] 101% | [3] 98.6% | [5]; 10 µM unless noted 103% | [8] 109% | [6] 87.8%

CCOc1ccc(I)cc1
inactive: [1] 114% | [2] 116% | [3] 112% | [4] 105% | [5]; 10 µM unless noted 98.2% | [6] 106% | [7] 95.2%

O=[N+]([O-])c1cccc2nsnc12
inactive: [1] 103% | [2] 106% | [3] 111% | [4] 104% | [5]; 10 µM unless noted 93.5% | [6] 111%

COCCOC(=O)c1ccc(C(C)C)cc1
inactive: [1] 85% | [2] 98.5% | [3] 102% | [5]; 10 µM unless noted 95.6% | [8] 100% | [6] 103% | [7] 101%

N#Cc1ccc(NC(=O)Nc2cccc(C#N)c2)cc1
inactive: [1] 66.9% | [2] 108% | [3] 78.8% | [5]; 10 µM unless noted 82.8% | [8] 82.5% | [6] 95.1% | [7] 102%

NC(=O)NC(=O)c1ccc(Cl)cc1
inactive: [1] 96.9% | [2] 99.4% | [3] 102% | [5]; 10 µM unless noted 95.4% | [8] 87.9% | [6] 111% | [7] 110%

CCOC(=O)/C(C#N)=C/c1cccc(C)c1
inactive: [1] 86.5% | [2] 64.1% | [3] 107% | [5]; 10 µM unless noted 91.3% | [8] 95.9% | [6] 102% | [7] 103%

COC(=O)c1cccc(Br)c1
inactive: [1] 111% | [2] 107% | [3] 94% | [5]; 10 µM unless noted 116% | [8] 97.8% | [6] 107% | [7] 112%

COc1cc2c3cc1Oc1c(OC)c(OC)cc4c1C(Cc1ccc(O)c(c1)Oc1ccc(cc1)CC3N(C)CC2)N(C)CC4 (stereo not given)
81.8% (inactive) and -100% (active): [5]; 100 µM
active: [1] -64.6% | [4] -46.8% | [5]; 10 µM -71% | [8] -94.7% | [6] -72.7%
inactive: [2] 32.8% | [7] 12.9%

CC(C)C1CCCCC1O (stereo not given)
inactive: [1] 107% | [2] 105% | [3] 100% | [5]; 10 µM unless noted 107% | [8] 109% | [7] 107%

Cc1c(C(=O)O)c(=O)n(-c2ccccc2)n1C
inactive: [1] 98.8% | [2] 114% | [3] 107% | [5]; 10 µM unless noted 112% | [8] 113% | [6] 106% | [7] 120%

O=C(N/N=C/c1ccccc1O)Nc1nn[nH]n1
inactive: [1] 105% | [2] 111% | [3] 98.3% | [5]; 10 µM unless noted 88.6% | [8] 89% | [7] 114%

CC(=O)OC(C(=O)O)c1ccccc1 (stereo not given)
inactive: [1] 118% | [2] 122% | [3] 105% | [8] 108% | [6] 96.3% | [7] 106%

O=c1cc(-c2ccccc2)[nH]c2c1CCCC2
inactive: [1] 22.8% | [2] 53.7% | [5]; 10 µM unless noted 17.2% | [8] 27.9% | [6] 40% | [7] 26.3%
active: [3] -12.9%

[O-][N+](=Nc1cccc(Cl)c1)c1cccc(Cl)c1
inactive: [1] 30.2% | [2] 73.1% | [3] 102% | [5]; 10 µM unless noted 27.6% | [8] 90.6% | [6] 63.1% | [7] 91.9%

COc1ccc2c(NCCCCCCCCNc3c4ccccc4nc4cc(OC)ccc34)c3ccccc3nc2c1
active: [1] -74.6% | [2] -95.9% | [3] -100% | [5]; 10 µM unless noted -100% | [8] -100% | [6] -100% | [7] -100%

Cc1ccc(Cl)cc1NC(=O)N(C)CCO
inactive: [1] 104% | [2] 116% | [3] 117% | [5]; 10 µM unless noted 88.7% | [6] 104% | [7] 120%

Cc1ccc(O)c(C(=O)c2ccccc2)c1
inactive: [1] 109% | [2] 99.1% | [3] 110% | [5]; 10 µM unless noted 105% | [8] 102% | [7] 106%

Cc1ccc(C(=O)c2ccccc2)c(C)c1
inactive: [1] 96.4% | [2] 99.6% | [3] 118% | [5]; 10 µM unless noted 101% | [8] 94.8% | [7] 107%
